In PubChem BioAssay AID1159580 (chemical genetic matrix, 2015):
Hit rate of the full screen: of about 5,500 compounds, about 2,000 (36%) were called active. Inconclusive results (about 18%) are left out. No stated cut-off is given here; in the data, active means normalized growth mostly below about 0.91 (no sharp cut-off); inconclusive means no clear call, values can overlap the other calls; inactive means mostly above about 0.92. The list shows a part of the results.

Experiment: chemical genetic growth profiling, strain panel (AID 1159580);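 further: tested at 20 µM; growth read once vehicle control cultures reached saturation at 30 °C; 1 = growth at the plate median or of vehicle wells; lower values mean less growth of the strain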
Conditions: growth OD
[1] = S. cerevisiae deletion strains, locus YDL101C, strain DUN1, active compounds read low
[2] = S. cerevisiae deletion strains, locus YHR030C, strain SLT2, active compounds read low

Measured: normalized growth

O=C(N/N=C\c1cc(Br)ccc1O)c1ccccc1Oc1ccccc1
active: S. cerevisiae deletion strains, locus YLR113W, strain HOG1, active compounds read low 0.694 | S. cerevisiae deletion strains, locus YPL256C, strain CLN2, active compounds read low 0.764
inactive: S. cerevisiae deletion strains, locus YAR019C, strain CDC15, active compounds read low 0.963 | S. cerevisiae deletion strains, locus YBL105C, strain PKC1, active compounds read low 0.976 | S. cerevisiae deletion strains, locus YBR135W, strain CKS1, active compounds read low 0.981 | S. cerevisiae deletion strains, locus YBR136W, strain MEC1, active compounds read low 0.963 | S. cerevisiae deletion strains, locus YBR160W, strain CDC28, active compounds read low 0.973 | S. cerevisiae deletion strains, locus YDL017W, strain CDC7, active compounds read low 0.969 | S. cerevisiae deletion strains, locus YDL028C, strain MPS1, active compounds read low 0.96 | [1] 0.97 | S. cerevisiae deletion strains, locus YDL108W, strain KIN28, active compounds read low 0.971 | S. cerevisiae deletion strains, locus YDL132W, strain cdc53, active compounds read low 0.966 | S. cerevisiae deletion strains, locus YDL214C, strain PRR2, active compounds read low 0.932 | S. cerevisiae deletion strains, locus YDR052C, strain DBF4, active compounds read low 0.97 | S. cerevisiae deletion strains, locus YDR054C, strain cdc34, active compounds read low 0.968 | S. cerevisiae deletion strains, locus YDR226W, strain ADK1, active compounds read low 0.972 | S. cerevisiae deletion strains, locus YDR477W, strain SNF1, active compounds read low 0.943 | S. cerevisiae deletion strains, locus YER123W, strain YCK3, active compounds read low 0.879 | S. cerevisiae deletion strains, locus YER133W, strain GLC7, active compounds read low 0.955 | S. cerevisiae deletion strains, locus YFL009W, strain cdc4, active compounds read low 0.964 | S. cerevisiae deletion strains, locus YFL029C, strain CAK1, active compounds read low 0.953 | S. cerevisiae deletion strains, locus YFR003C, strain YPI1, active compounds read low 0.969 | S. cerevisiae deletion strains, locus YFR019W, strain FAB1, active compounds read low 0.953 | S. cerevisiae deletion strains, locus YFR028C, strain CDC14, active compounds read low 0.965 | S. cerevisiae deletion strains, locus YGR040W, strain KSS1, active compounds read low 0.942 | S. cerevisiae deletion strains, locus YGR052W, strain FMP48, active compounds read low 0.954 | S. cerevisiae deletion strains, locus YGR092W, strain DBF2, active compounds read low 0.914 | [2] 0.854 | S. cerevisiae deletion strains, locus YHR079C, strain IRE1, active compounds read low 0.885 | S. cerevisiae deletion strains, locus YHR082C, strain KSP1, active compounds read low 0.924 | S. cerevisiae deletion strains, locus YHR205W, strain SCH9, active compounds read low 0.838 | S. cerevisiae deletion strains, locus YIL147C, strain SLN1, active compounds read low 0.949 | S. cerevisiae deletion strains, locus YJL095W, strain BCK1, active compounds read low 0.846 | S. cerevisiae deletion strains, locus YJL128C, strain PBS2, active compounds read low 0.928 | S. cerevisiae deletion strains, locus YJL157C, strain FAR1, active compounds read low 0.955 | S. cerevisiae deletion strains, locus YJR016C, strain ILV3, active compounds read low 0.979 | S. cerevisiae deletion strains, locus YJR066W, strain TOR1 (second series), active compounds read low 0.901 | S. cerevisiae deletion strains, locus YJR066W, strain TOR1, active compounds read low 0.953 | S. cerevisiae deletion strains, locus YKL048C, strain ELM1, active compounds read low 0.915 | S. cerevisiae deletion strains, locus YKL067W, strain YNK1, active compounds read low 0.923 | S. cerevisiae deletion strains, locus YKL101W, strain HSL1, active compounds read low 0.89 | S. cerevisiae deletion strains, locus YKL193C, strain SDS22, active compounds read low 0.972 | S. cerevisiae deletion strains, locus YKL203C, strain TOR2, active compounds read low 1 | S. cerevisiae deletion strains, locus YLR133W, strain CKI1, active compounds read low 0.916 | S. cerevisiae deletion strains, locus YLR403W, strain SFP1, active compounds read low 0.927 | S. cerevisiae deletion strains, locus YML070W, strain DAK1, active compounds read low 0.888 | S. cerevisiae deletion strains, locus YMR001C, strain CDC5, active compounds read low 0.972 | S. cerevisiae deletion strains, locus YMR205C, strain PFK2 (second series), active compounds read low 0.919 | S. cerevisiae deletion strains, locus YMR277W, strain FCP1, active compounds read low 0.98 | S. cerevisiae deletion strains, locus YNL006W, strain LST8, active compounds read low 0.977 | S. cerevisiae deletion strains, locus YNL020C, strain ARK1, active compounds read low 0.935 | S. cerevisiae deletion strains, locus YNL161W, strain CBK1, active compounds read low 0.982 | S. cerevisiae deletion strains, locus YNL183C, strain NPR1, active compounds read low 0.883 | S. cerevisiae deletion strains, locus YNL207W, strain RIO2, active compounds read low 0.976 | S. cerevisiae deletion strains, locus YNL222W, strain SSU72, active compounds read low 0.969 | S. cerevisiae deletion strains, locus YNL307C, strain MCK1 (second series), active compounds read low 0.912 | S. cerevisiae deletion strains, locus YOL078W, strain AVO1, active compounds read low 0.98 | S. cerevisiae deletion strains, locus YOL136C, strain PFK27, active compounds read low 0.909 | S. cerevisiae deletion strains, locus YOR061W, strain CKA2, active compounds read low 0.939 | S. cerevisiae deletion strains, locus YOR119C, strain RIO1, active compounds read low 0.97 | S. cerevisiae deletion strains, locus YOR231W, strain MKK1, active compounds read low 0.892 | S. cerevisiae deletion strains, locus YOR329C, strain SCD5, active compounds read low 0.968 | S. cerevisiae deletion strains, locus YPL031C, strain PHO85, active compounds read low 0.94 | S. cerevisiae deletion strains, locus YPL153C, strain RAD53, active compounds read low 0.934 | S. cerevisiae deletion strains, locus YPL204W, strain HRR25, active compounds read low 0.94 | S. cerevisiae deletion strains, locus YPL209C, strain IPL1, active compounds read low 0.974 | S. cerevisiae deletion strains, locus YPR025C, strain CCL1, active compounds read low 0.969 | S. cerevisiae deletion strains, locus YPR106W, strain ISR1, active compounds read low 0.976 | S. cerevisiae deletion strains, locus YPR111W, strain DBF20, active compounds read low 0.947 | S. cerevisiae deletion strains, strain NNK1, active compounds read low 0.959 | S. cerevisiae deletion strains, strain TSCII, active compounds read low 0.972

O=C(N/N=C\c1c(O)ccc2ccccc12)N/N=C\c1c(O)ccc2ccccc12
inactive: S. cerevisiae deletion strains, locus YAL013W, strain DEP1, active compounds read low 0.996 | S. cerevisiae deletion strains, locus YBR229C, strain ROT2, active compounds read low 0.975 | [1] 1.02 | S. cerevisiae deletion strains, locus YDL134C, strain PPH21, active compounds read low 0.94 | S. cerevisiae deletion strains, locus YDR150W, strain NUM1, active compounds read low 0.908 | S. cerevisiae deletion strains, locus YEL061C, strain CIN8, active compounds read low 0.962 | S. cerevisiae deletion strains, locus YGR078C, strain PAC10, active compounds read low 1.01 | [2] 0.875 | S. cerevisiae deletion strains, locus YHR087W, strain rtc3, active compounds read low 0.989 | S. cerevisiae deletion strains, locus YJL187C, strain SWE1, active compounds read low 0.994 | S. cerevisiae deletion strains, locus YJR043C, strain POL32, active compounds read low 0.988 | S. cerevisiae deletion strains, locus YJR075W, strain HOC1, active compounds read low 1.07 | S. cerevisiae deletion strains, locus YKL190W, strain CNB1, active compounds read low 1.01 | S. cerevisiae deletion strains, locus YLR039C, strain RIC1, active compounds read low 1.03 | S. cerevisiae deletion strains, locus YLR058C, strain SHM2 (second series), active compounds read low 0.992 | S. cerevisiae deletion strains, locus YLR085C, strain ARP6, active compounds read low 0.899 | S. cerevisiae deletion strains, locus YLR262C, strain YPT6, active compounds read low 0.953 | S. cerevisiae deletion strains, locus YML094W, strain GIM5, active compounds read low 0.924 | S. cerevisiae deletion strains, locus YMR219W, strain ESC1, active compounds read low 1.02 | S. cerevisiae deletion strains, locus YMR263W, strain SAP30, active compounds read low 0.928 | S. cerevisiae deletion strains, locus YMR307W, strain GAS1, active compounds read low 1.09 | S. cerevisiae deletion strains, locus YNL153C, strain GIM3, active compounds read low 0.951 | S. cerevisiae deletion strains, locus YNL298W, strain CLA4 (second series), active compounds read low 0.879 | S. cerevisiae deletion strains, locus YNL322C, strain KRE1, active compounds read low 1.02 | S. cerevisiae deletion strains, locus YNR030W, strain Alg12, active compounds read low 0.928 | S. cerevisiae deletion strains, locus YOL006C, strain TOP1, active compounds read low 0.888 | S. cerevisiae deletion strains, locus YPL055C, strain LGE1, active compounds read low 1.01 | S. cerevisiae deletion strains, locus YPL241C, strain CIN2, active compounds read low 0.939 | S. cerevisiae deletion strains, locus YPR135W, strain CTF4, active compounds read low 0.968 | S. cerevisiae strains, strain wild type, active compounds read low 0.994
